In PubChem BioAssay (NCATS):
Where “and” joins values, the source holds several entries; their conditions need not be identical. Equal values may be shown once. Results filed as inconclusive are left out. Entries that show only a call come without a potency. A number with no mark means an inactive call. Calls of active or inactive are those of the source. The call rests on the fitted dose curve; in most records, active means well fitted curve in the direction sought with a large enough effect; inconclusive means small, poorly fitted or top-dose-only effect, or another doubt; inactive means no such curve, though single readings can be large; an effect the other way counts as inactive or inconclusive.

How the values were obtained:
[1] = Viability qHTS for spleen associated tyrosine kinase inhibitor (SYKi) drug resistant MV4-11 cells (AID 1963824); further: nearly all actives have a fitted effect of over 35% in size
How it was run: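 CellTiter-Glo luminescence, read 10 min after reagent addition, reports viability after a 72 hr compound exposure. Cells are an MV4-11 line made resistant to SYK inhibition, seeded at 500 per well onto compound-containing plates.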

[2] = Quantitative highthroughput screen to assess conditional lethalithy of NOMO1 cells grown in RPMI1640 with untreated serum (RPMI+s) (AID 1963876); further: nearly all actives have a fitted effect of over 35% in size
How it was run: (§1)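 Each medium arm—HPLM with 10% dialyzed FBS, or RPMI1640 with 5 mM glucose and 10% untreated or dialyzed FBS—was screened against an 11-point, 3-fold compound titration for 48 h at 37 °C, with CellTiter-Glo luminescence as endpoint.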

[3] = Quantitative highthroughput screen to assess conditional lethalithy of NOMO1 cells grown in RPMI1640 with dialyzed fetal bovine serum (RPMI+ds) (AID 1963877); further: nearly all actives have a fitted effect of over 30% in size; on Viability: series mostly up to about 46 µM
How it was run: as §1

[4] = Quantitative highthroughput screen to assess conditional lethalithy of P12 Ichikawa cells grown in Human Plasma-Like Medium with dialyzed fetal bovine serum (HPLM+ds) (AID 1963879); conditions: Potency: viability; further: nearly all actives have a fitted effect of over 35% in size; on Viability: series mostly up to about 46 µM
How it was run: as §1

[5] = Quantitative highthroughput screen to assess conditional lethalithy of P12 Ichikawa cells grown in RPMI1640 with dialyzed fetal bovine serum (RPMI+ds) (AID 1963880); conditions: Potency: P12-Ichikawa viability; further: nearly all actives have a fitted effect of over 35% in size
How it was run: as §1

[6] = Quantitative highthroughput screen to assess conditional lethalithy of P12 Ichikawa cells grown in RPMI1640 with untreated serum (RPMI+s) (AID 1963881); conditions: Potency: viability; further: nearly all actives have a fitted effect of over 35% in size; on Viability: series mostly up to about 46 µM
How it was run: as §1

[7] = Quantitative highthroughput screen to assess conditional lethalithy of SEM cells grown in Human Plasma-Like Medium with dialyzed fetal bovine serum (HPLM+ds) (AID 1963882); further: nearly all actives have a fitted effect of over 35% in size; on Viability: series mostly up to about 46 µM
How it was run: as §1

[8] = Quantitative highthroughput screen to assess conditional lethalithy of SEM cells grown in RPMI1640 with unreated serum (RPMI+s) (AID 1963883); further: nearly all actives have a fitted effect of over 35% in size
How it was run: as §1

[9] = Quantitative highthroughput screen to assess conditional lethalithy of SEM cells grown in RPMI1640 with dialyzed fetal bovine serum (RPMI+ds) (AID 1963884); further: nearly all actives have a fitted effect of over 35% in size; on Viability: series mostly up to about 46 µM
How it was run: as §1

[10] = Cellular viability qHTS for adrenocortical cancer (ACC) cell line NCI-H295R (AID 1963990); further: nearly all actives have a fitted effect of over 60% in size
How it was run: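 Readout: CellTiter-Glo luminescence, 20 min RT. Exposure: 48 h, 37C/5% CO2. Cells: NCI-H295R, ITS-DMEM serum-free. Range: up to 46 uM. Analysis: 4PL fit, IC50 plus efficacy.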

[11] = Quantitative highthroughput screen to assess conditional lethalithy of NOMO1 cells grown in Human Plasma-Like Medium with dialyzed fetal bovine serum (HPLM+ds) (AID 1963878); further: nearly all actives have a fitted effect of over 35% in size
How it was run: as §1

[12] = Cellular viability qHTS for adrenocortical cancer (ACC) cell line SW-13 (AID 1963989); conditions: SW-13 ACC cells viability, CellTiter-Glo, 48 h; activity (max response): hits give low values; further: nearly all actives have a fitted effect of over 65% in size;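 on activity (max response): cells grown in serum-free medium with ITS supplement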
How it was run: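 Compound titrations (up to 46 uM final, in DMSO) were applied to SW-13 cells for 48 h at 37C/5% CO2. Reading used CellTiter-Glo after 20 min at room temperature; fitted curves yielded IC50 and efficacy.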
Potency means the concentration at half of the fitted maximal effect.

SMILES | Potency [1] | Potency [2] | Potency [3] | Potency [4] | Potency [5] | Potency [6] | Potency [7] | Potency [8] | Potency [9] | Potency [10] | Potency [11] | Potency [12] | activity (max response) [12]
CC(C)(O)CCc1ccc(OCc2cc(-c3cccc(OC(F)F)c3)c3ncccc3c2)cc1 | 16.6 µM (active) | inactive | inactive | inactive | inactive | inactive | inactive | inactive | inactive | 25100 nM (active) |  |  | 
COc1ccc(C2CC(c3ccccc3)=NN2c2ccc(S(N)(=O)=O)cc2)cc1 (centres undefined) | 18.6 µM (active) | 4180 nM (active) |  | 6620 nM (active) | 3720 nM (active) | 4180 nM (active) | 2350 nM (active) | 1180 nM (active) | 1660 nM (active) |  | 2640 nM (active) |  | 
COc1c(C)cnc(Cn2cnc3c(Cl)nc(N)nc32)c1C | 0.235 µM (active) | 743 nM (active) | 662 nM (active) |  |  |  | 372 nM (active) | 264 nM (active) | 296 nM (active) | 1780 nM (active) | 662 nM (active) | 2000 nM (active) | 
CCNC(=O)c1cc2c(-c3cc(OCCN4CCCC4)c(Cl)cc3Cl)nc(N)nc2s1 | 0.162 µM (active) | 3720 nM (active) | 4690 nM (active) |  |  |  | 2960 nM (active) |  |  | 2540 nM (active) | 4180 nM (active) | 1600 nM (active) | 
Cc1cccc(-c2nn(C(=S)Nc3ccccc3)cc2-c2ccnc3ccccc23)n1 | 18.6 µM (active) | inactive | inactive |  |  | inactive | inactive |  |  | inactive | inactive |  | 
NC(=O)c1ccc(-c2nc(-c3ccc4c(c3)OCO4)c(-c3ccccn3)[nH]2)cc1 | 11.6 µM (active) | inactive | inactive | inactive | inactive | inactive | inactive |  | inactive | inactive |  |  | -5.02%
OCCn1cc(-c2cnc3nnn(Cc4ccc5ncccc5c4)c3n2)cn1 | 20.9 µM (active) | inactive | inactive |  | inactive | inactive |  |  |  | inactive |  |  | -4.78%
CCCS(=O)c1ccc2nc(NC(=O)OC)[nH]c2c1 (centres undefined) | 23.7 µM (active) and 23.5 µM (active) | 20900 nM (active) |  |  |  |  |  |  |  |  | 20900 nM (active) |  | 
CCS(=O)(=O)N1CC(CC#N)(n2cc(-c3ncnc4[nH]ccc34)cn2)C1 | 16.4 µM (active) and 10.5 µM (active) | inactive | inactive |  | inactive | inactive |  |  |  |  |  |  | 
C[C@@H]1CN(CC(=O)N2CC(C)(C)c3ncc(Cc4ccc(F)cc4)cc32)[C@@H](CN2CCOC[C@H]2C)CN1 | 0.468 µM (active) | inactive | 20900 nM (active) | inactive | inactive | inactive | inactive |  |  |  |  |  | -27%
CN(Cc1cc(Br)cc(Br)c1N)C1CCCCC1 | 10.6 µM (active) | inactive | inactive | inactive | inactive | inactive | inactive | inactive |  |  |  |  | 
O=S(=O)(c1cccc2cnccc12)N1CCCNCC1 | inactive | inactive | inactive |  |  | inactive | inactive |  | inactive | inactive |  |  | 2.02% and -0.384%
N#CC(c1ccc(Cl)cc1)c1c(Cl)cc(-n2ncc(=O)[nH]c2=O)cc1Cl (centres undefined) | 26.3 µM (active) | inactive | inactive |  |  |  | inactive | inactive | inactive |  | inactive |  | 
C=C(C)[C@@H]1CC[C@]2(C(=O)O)CC[C@]3(C)[C@H](CC[C@@H]4[C@@]5(C)CC[C@H](O)C(C)(C)[C@@H]5CC[C@]43C)[C@@H]12 | 2.95 µM (active) | inactive | inactive | inactive | inactive | inactive | inactive |  |  | inactive |  |  | 19.8%
Cn1cnc2c(F)c(Nc3ccc(Br)cc3Cl)c(C(=O)NOCCO)cc21 | 668 nM (active) and 164 nM (active) and 468 nM (active) | 590 nM (active) | 296 nM (active) | 662 nM (active) | 743 nM (active) | 662 nM (active) | 662 nM (active) | 469 nM (active) | 469 nM (active) | inactive |  |  | 
CCOc1cc(C(C)(C)C)ccc1C1=N[C@@](C)(c2ccc(Cl)cc2)[C@@](C)(c2ccc(Cl)cc2)N1C(=O)N1CCN(CC(=O)N2CCOCC2)CC1 | 11.5 µM (active) | inactive | inactive | inactive | inactive | inactive | inactive | 6600 nM (active) | 5880 nM (active) | 14100 nM (active) |  |  | 
CCOC(=O)c1ccc(OC(=O)CCCCCN=C(N)N)cc1 | inactive | 3320 nM (active) | 3320 nM (active) | 1870 nM (active) |  | 7430 nM (active) |  |  |  | inactive |  |  | 3.73%
COCCOc1ccc2c(c1)ncn2-c1ccc2cccc(N3CCC(N)CC3)c2n1 | 11.6 nM (active) and 16.6 nM (active) | 18700 nM (active) | 18700 nM (active) |  |  |  |  | 93.5 nM (active) | 26.4 nM (active) | 12600 nM (active) |  | 25100 nM (active) | 
COc1ccc(-c2cc3nccn3c(Nc3ncccc3C(N)=O)n2)cc1OC | 0.206 µM (active) | inactive | inactive | inactive | inactive | inactive |  |  |  | inactive |  |  | -18.6%
